In the supplement of paper PMC6555819:

What was measured:
Test in all cases: PBM binding z-score (relative to random genomic background probes); higher = stronger binding; sequences stand for … in GC…GCGATTGACAGCGTAGAATGAAGG
[1] = tested on: PPARg:RXRa DBDmut IVT, anti-RXR (DBD mutation: RXRa K156A/R161A, NR concentration 270 nM, RXRa partner concentration 90 nM)
Method in brief: (§1)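 Antibodies against each partner of ligand-free nuclear receptor dimers (one per run) detected binding on custom Agilent 4×180K protein-binding microarrays after 1 h incubation. The double-stranded probes had 34-nt variable regions carrying direct-repeat seeds, single-nucleotide variants, half-site ablations and random human genomic background sequences. Binding z-scores, from regression-normalized fluorescence, use the random background probes as reference.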

[2] = tested on: PPARg:RXRa IVT, anti-PPARg (NR concentration 270 nM, RXRa partner concentration 90 nM)
Method in brief: as §1

[3] = tested on: PPARg DBDmut:RXRa IVT, anti-PPARg (DBD mutation: PPARg1 K132A/R137A, NR concentration 270 nM, RXRa partner concentration 90 nM)
Method in brief: as §1

[4] = tested on: PPARg DBDmut IVT, anti-PPARg (DBD mutation: PPARg1 K132A/R137A, NR concentration 270 nM)
Method in brief: as §1

[5] = tested on: PPARg homodimer (NR concentration 180 nM)
Method in brief: as §1

[6] = tested on: PXR:RXRa (NR concentration 270 nM, RXRa partner concentration 90 nM)
Method in brief: as §1

[7] = tested on: PXR homodimer (NR concentration 270 nM)
Method in brief: as §1

[8] = tested on: RARa:RXR (NR concentration 270 nM, RXRa partner concentration 90 nM)
Method in brief: as §1

[9] = tested on: RARa homodimer (NR concentration 270 nM)
Method in brief: as §1

[10] = tested on: RARb:RXRa (NR concentration 270 nM, RXRa partner concentration 90 nM)
Method in brief: as §1

[11] = tested on: RARb homodimer (NR concentration 270 nM)
Method in brief: as §1

[12] = tested on: RARg:RXRa (NR concentration 270 nM, RXRa partner concentration 90 nM)
Method in brief: as §1

[13] = tested on: RARg homodimer (NR concentration 270 nM)
Method in brief: as §1

[14] = tested on: RXRa DBDmut IVT, anti-RXR (DBD mutation: RXRa K156A/R161A, NR concentration 90 nM)
Method in brief: as §1

[15] = tested on: RXRa homodimer (NR concentration 180 nM)
Method in brief: as §1

[16] = tested on: THRa:RXRa (NR concentration 90 nM, RXRa partner concentration 90 nM)
Method in brief: as §1

[17] = tested on: THRa homodimer (NR concentration 90 nM)
Method in brief: as §1

[18] = tested on: VDR homodimer (NR concentration 270 nM)
Method in brief: as §1

Sequence: CCTTACAGGTCACTCCAGGTTATAGCATCGGAGT
- PBM binding z-score [1]: 4.37
- PBM binding z-score [2]: 4.23
- PBM binding z-score [3]: 0.516
- PBM binding z-score [4]: 0.777
- PBM binding z-score [5]: 2.41
- PBM binding z-score [6]: 4.74
- PBM binding z-score [7]: 0.873
- PBM binding z-score [8]: 3.71
- PBM binding z-score [9]: 1.13
- PBM binding z-score [10]: 4.61
- PBM binding z-score [11]: 3.76
- PBM binding z-score [12]: 4.74
- PBM binding z-score [13]: 4.71
- PBM binding z-score [14]: 2.2
- PBM binding z-score [15]: 4.35
- PBM binding z-score [16]: 5.15
- PBM binding z-score [17]: 1.32
- PBM binding z-score [18]: 2.04

Sequence: AGAATGAGGTTACCAAAGAACAGGGAAACGCTTG
- PBM binding z-score [1]: 3.61
- PBM binding z-score [2]: 3.21
- PBM binding z-score [3]: 0.635
- PBM binding z-score [4]: 0.163
- PBM binding z-score [5]: 0.531
- PBM binding z-score [6]: 1.06
- PBM binding z-score [7]: 0.0622
- PBM binding z-score [8]: 1.64
- PBM binding z-score [9]: 0.0488
- PBM binding z-score [10]: 2.11
- PBM binding z-score [11]: 0.612
- PBM binding z-score [12]: 1.93
- PBM binding z-score [13]: 1.35
- PBM binding z-score [14]: 0.909
- PBM binding z-score [15]: 2.36
- PBM binding z-score [16]: 2.59
- PBM binding z-score [17]: 0.733
- PBM binding z-score [18]: 0.342

Sequence: CCTTACGGTTCACGAGGTTATAGCACGACGAGCG
- PBM binding z-score [1]: 0.19
- PBM binding z-score [2]: 0.535
- PBM binding z-score [3]: 0.19
- PBM binding z-score [4]: 0.414
- PBM binding z-score [5]: 1.45
- PBM binding z-score [6]: 3.2
- PBM binding z-score [7]: 1.29
- PBM binding z-score [8]: 3.8
- PBM binding z-score [9]: 1.36
- PBM binding z-score [10]: 1.99
- PBM binding z-score [11]: 2
- PBM binding z-score [12]: 2.73
- PBM binding z-score [13]: 1.5
- PBM binding z-score [14]: 3.15
- PBM binding z-score [15]: 4.01
- PBM binding z-score [16]: 2.8
- PBM binding z-score [17]: 1.26
- PBM binding z-score [18]: 3.82

Sequence: GATACAGGGTCAAGGCCAGAGCACGCGTATTGAT
- PBM binding z-score [1]: 2.49
- PBM binding z-score [2]: 4.08
- PBM binding z-score [3]: 0.585
- PBM binding z-score [4]: 0.0811
- PBM binding z-score [5]: 2.41
- PBM binding z-score [6]: 3.86
- PBM binding z-score [7]: 0.352
- PBM binding z-score [8]: 4.64
- PBM binding z-score [9]: 0.569
- PBM binding z-score [10]: 4.5
- PBM binding z-score [11]: 3.82
- PBM binding z-score [12]: 5.4
- PBM binding z-score [13]: 4.9
- PBM binding z-score [14]: 2.27
- PBM binding z-score [15]: 5.45
- PBM binding z-score [16]: 3.6
- PBM binding z-score [17]: 1.34
- PBM binding z-score [18]: 1.92

Sequence: CCAACTAGGTCACGAAAGGTCAAAGTCGAATGAC
- PBM binding z-score [1]: 8.35
- PBM binding z-score [2]: 8.54
- PBM binding z-score [3]: 1.23
- PBM binding z-score [4]: 0.869
- PBM binding z-score [5]: 6.09
- PBM binding z-score [6]: 7.02
- PBM binding z-score [7]: 3.52
- PBM binding z-score [8]: 7.39
- PBM binding z-score [9]: 3.62
- PBM binding z-score [10]: 5.63
- PBM binding z-score [11]: 6.02
- PBM binding z-score [12]: 8.03
- PBM binding z-score [13]: 8.57
- PBM binding z-score [14]: 2.76
- PBM binding z-score [15]: 8.76
- PBM binding z-score [16]: 5.44
- PBM binding z-score [17]: 2.87
- PBM binding z-score [18]: 3.88

Sequence: GCAGATAGGTAATACAAGGTGAAAGTCCGATTGT
- PBM binding z-score [1]: 0.315
- PBM binding z-score [2]: 0.869
- PBM binding z-score [3]: 0.607
- PBM binding z-score [4]: 0.154
- PBM binding z-score [5]: 0.298
- PBM binding z-score [6]: 0.645
- PBM binding z-score [7]: 0.172
- PBM binding z-score [8]: 0.91
- PBM binding z-score [9]: 0.423
- PBM binding z-score [10]: 0.412
- PBM binding z-score [11]: 0.807
- PBM binding z-score [12]: 0.57
- PBM binding z-score [13]: 0.471
- PBM binding z-score [14]: -0.0602
- PBM binding z-score [15]: 0.646
- PBM binding z-score [16]: 4.12
- PBM binding z-score [17]: 0.853
- PBM binding z-score [18]: 0.0811

Sequence: CTACCAAGGTGAACGAGGTCGTTGATTACTATTC
- PBM binding z-score [1]: 2.17
- PBM binding z-score [2]: 2.89
- PBM binding z-score [3]: 0.126
- PBM binding z-score [4]: -0.713
- PBM binding z-score [5]: 0.838
- PBM binding z-score [6]: 3.54
- PBM binding z-score [7]: 2.67
- PBM binding z-score [8]: 2.7
- PBM binding z-score [9]: 0.278
- PBM binding z-score [10]: 2.3
- PBM binding z-score [11]: 2.24
- PBM binding z-score [12]: 2.13
- PBM binding z-score [13]: 1.32
- PBM binding z-score [14]: 1.85
- PBM binding z-score [15]: 2.26
- PBM binding z-score [16]: 3.36
- PBM binding z-score [17]: 2.17
- PBM binding z-score [18]: 3.61
